# In PubChem BioAssay AID1159580 (chemical genetic matrix, 2015):
# Several values for one entry are separate records, joined by “and”; a condition that tells them apart may be missing. Identical values can stand only once. The campaign covered roughly 5,500 compounds. About 2,000 (36%) were called active. About 18% were inconclusive and are not listed. The list shows a part of the results. Values without a mark were called inactive. Rule as the data show it: active = normalized growth mostly below about 0.91 (no sharp cut-off); inconclusive = no clear call, values can overlap the other calls; inactive = mostly above about 0.92.
# Experiment: chemical genetic growth profiling, strain panel (AID 1159580);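 also: tested at 20 µM; growth read once vehicle control cultures reached saturation at 30 °C; 1 = growth at the plate median or of vehicle wells; lower values mean less growth of the strain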
# Details: S. cerevisiae deletion strains, growth OD
structure (smiles),measurement,setting,value
COC(=O)c1cc(=O)c(O)c2c(O)c(O)ccc2c1,normalized growth,"locus YAL021C, strain ccr4, active compounds read low",1
same,normalized growth,"locus YAL026C, strain drs2, active compounds read low",0.968
same,normalized growth,"locus YAL030W, strain snc1, active compounds read low",0.991
same,normalized growth,"locus YBL061C, strain skt5, active compounds read low",0.988
same,normalized growth,"locus YBR009C, strain hhf1, active compounds read low",0.985
same,normalized growth,"locus YBR021W, strain FUR4, active compounds read low",1.07
same,normalized growth,"locus YBR023C, strain chs3, active compounds read low",0.995
same,normalized growth,"locus YBR171W, strain sec66, active compounds read low",0.976
same,normalized growth,"locus YBR229C, strain ROT2, active compounds read low",0.976
same,normalized growth,"locus YBR231C, strain swc5, active compounds read low",0.976
same,normalized growth,"locus YBR279W, strain paf1, active compounds read low",1
same,normalized growth,"locus YCL011C, strain gbp2, active compounds read low",1
same,normalized growth,"locus YCL016C, strain dcc1, active compounds read low",0.989
same,normalized growth,"locus YCL029C, strain bik1, active compounds read low",0.713 (active)
same,normalized growth,"locus YCL061C, strain MRC1, active compounds read low",0.987
same,normalized growth,"locus YCL069W, strain vba3, active compounds read low",1
same,normalized growth,"locus YCR088W, strain abp1, active compounds read low",0.997
same,normalized growth,"locus YDL005C, strain med2, active compounds read low",1.01
same,normalized growth,"locus YDL035C, strain GPR1, active compounds read low",0.512 (active)
same,normalized growth,"locus YDL040C, strain nat1, active compounds read low",0.986
same,normalized growth,"locus YDL074C, strain BRE1, active compounds read low",0.743 (active)
same,normalized growth,"locus YDL101C, strain DUN1, active compounds read low",0.778 (active)
same,normalized growth,"locus YDL185W, strain tfp1, active compounds read low",0.631 (active)
same,normalized growth,"locus YDL192W, strain arf1, active compounds read low",0.772 (active)
same,normalized growth,"locus YDR001C, strain nth1, active compounds read low",0.999
same,normalized growth,"locus YDR069C, strain doa4, active compounds read low",0.955
same,normalized growth,"locus YDR101C, strain arx1, active compounds read low",0.842 (active)
same,normalized growth,"locus YDR137W, strain rgp1, active compounds read low",0.821 (active)
same,normalized growth,"locus YDR150W, strain NUM1, active compounds read low",0.852 (active)
same,normalized growth,"locus YDR159W, strain sac3, active compounds read low",0.947
same,normalized growth,"locus YDR162C, strain NBP2, active compounds read low",0.275 (active)
same,normalized growth,"locus YDR195W, strain ref2",0.934
same,normalized growth,"locus YDR297W, strain sur2, active compounds read low",0.987
same,normalized growth,"locus YDR318W, strain mcm21, active compounds read low",0.856 (active)
same,normalized growth,"locus YDR334W, strain swr1, active compounds read low",0.983
same,normalized growth,"locus YDR335W, strain msn5, active compounds read low",0.994
same,normalized growth,"locus YDR388W, active compounds read low",0.954
same,normalized growth,"locus YDR392W, strain spt3, active compounds read low",0.99
same,normalized growth,"locus YDR502C, strain sam2, active compounds read low",0.891 (active)
same,normalized growth,"locus YEL003W, strain gim4, active compounds read low",0.996
same,normalized growth,"locus YEL037C, strain rad23, active compounds read low",0.997
same,normalized growth,"locus YEL061C, strain CIN8 (second series), active compounds read low",0.994
same,normalized growth,"locus YER015W, strain faa2, active compounds read low",0.985
same,normalized growth,"locus YER016W, strain bim1, active compounds read low",0.973
same,normalized growth,"locus YER110C, active compounds read low",0.988
same,normalized growth,"locus YER111C, strain swi4, active compounds read low",0.976
same,normalized growth,"locus YER155C, strain BEM2 (second series), active compounds read low",0.977
same,normalized growth,"locus YER155C, strain BEM2, active compounds read low",0.922 (active)
same,normalized growth,"locus YER167W, strain BCK2, active compounds read low",0.862 (active)
same,normalized growth,"locus YFR010W, strain ubp6, active compounds read low",0.958
same,normalized growth,"locus YGL078C, strain dbp3, active compounds read low",0.732 (active)
same,normalized growth,"locus YGL086W, strain mad1, active compounds read low",0.71 (active)
same,normalized growth,"locus YGL167C, strain pmr1, active compounds read low",0.98
same,normalized growth,"locus YGL173C, strain kem1, active compounds read low",0.984
same,normalized growth,"locus YGL227W, strain vid30, active compounds read low",0.988
same,normalized growth,"locus YGL240W, strain doc1, active compounds read low",1.01
same,normalized growth,"locus YGL248W, strain PDE1, active compounds read low",0.73 (active)
same,normalized growth,"locus YGL253W, strain hxk2, active compounds read low",0.998
same,normalized growth,"locus YGR078C, strain PAC10, active compounds read low",0.713 (active)
same,normalized growth,"locus YGR135W, strain pre9, active compounds read low",0.795 (active)
same,normalized growth,"locus YGR229C, strain SMI1, active compounds read low",0.151 (active)
same,normalized growth,"locus YGR252W, strain gcn5, active compounds read low",0.948
same,normalized growth,"locus YHR013C, strain ard1, active compounds read low",1.04
same,normalized growth,"locus YHR027C, strain rpn1, active compounds read low",0.991
same,normalized growth,"locus YHR030C, strain SLT2, active compounds read low",0.604 (active) and 0.636 (active)
same,normalized growth,"locus YHR079C, strain IRE1 (second series), active compounds read low",0.874 (active)
same,normalized growth,"locus YHR079C, strain IRE1, active compounds read low",0.81 (active)
same,normalized growth,"locus YHR094C, strain hxt1, active compounds read low",0.968
same,normalized growth,"locus YHR129C, strain ARP1, active compounds read low",0.681 (active)
same,normalized growth,"locus YHR142W, strain chs7, active compounds read low",1.02
same,normalized growth,"locus YHR200W, strain rpn10, active compounds read low",0.878 (active)
same,normalized growth,"locus YIL066C, strain RNR3, active compounds read low",0.552 (active)
same,normalized growth,"locus YIL073C, strain SPO22, active compounds read low",0.416 (active)
same,normalized growth,"locus YIL125W, strain kgd1, active compounds read low",0.812 (active)
same,normalized growth,"locus YIR030C, strain dcg1, active compounds read low",0.932
same,normalized growth,"locus YJL092W, strain hpr5, active compounds read low",0.991
same,normalized growth,"locus YJL095W, strain BCK1 (second series), active compounds read low",0.99
same,normalized growth,"locus YJL095W, strain BCK1, active compounds read low",0.59 (active) and 0.624 (active)
same,normalized growth,"locus YJL115W, strain asf1, active compounds read low",0.99
same,normalized growth,"locus YJL129C, strain trk1, active compounds read low",0.997
same,normalized growth,"locus YJL134W, strain LCB3, active compounds read low",0.958
same,normalized growth,"locus YJL154C, strain vps35, active compounds read low",1.02
same,normalized growth,"locus YJL164C, strain tpk1, active compounds read low",0.995
same,normalized growth,"locus YJL166W, strain qcr8, active compounds read low",0.999
same,normalized growth,"locus YJL168C, strain set2, active compounds read low",0.924 (active)
same,normalized growth,"locus YJL187C, strain SWE1 (second series), active compounds read low",0.627 (active)
same,normalized growth,"locus YJL187C, strain SWE1, active compounds read low",0.992
